Binding signal data for 44 sequences are collected here from article PMC7819943, “Rice protein-binding microarrays: a tool to detect cis-acting elements near promoter regions in rice”.

The full ranking holds about 68,000 sequences; the median of “fluorescence intensity (a.u.)” is about 9,100, and the highest 2% start at about 16,000. Only a selection was taken, and the highest values are over-represented in it overall.

Chain of OsWRKY34 (Q0JBA9 entry or part of it): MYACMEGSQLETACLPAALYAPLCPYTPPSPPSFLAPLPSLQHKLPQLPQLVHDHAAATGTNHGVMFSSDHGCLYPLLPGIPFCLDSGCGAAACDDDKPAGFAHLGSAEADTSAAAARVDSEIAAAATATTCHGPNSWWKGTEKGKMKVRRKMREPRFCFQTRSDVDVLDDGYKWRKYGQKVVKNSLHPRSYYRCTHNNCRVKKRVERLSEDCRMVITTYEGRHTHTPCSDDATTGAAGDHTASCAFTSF

This experiment concerns the target OsWRKY34 (Oryza sativa, UniProt Q0JBA9 1-250). The experiment can be described thus: protein-binding microarray (RPBM); PBS, 2% BSA, 51.3 ng/ul salmon testes DNA, 50 uM zinc acetate, 200 nM TF, 25 C, 1 h; high values mean tight binding. Conditions: protein: recombinant; tags: N-terminal polyhistidine and DsRed monomer fusion (pET32a); label: CyDye5-dUTP incorporated in the synthesized complementary strand; 3' TTTTT single-stranded linker to array surface; dsDNA, one strand shown. The gist of the method:
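The binding signal is fluorescence intensity per array feature (arbitrary units). Readings came from an Axon 4000B scanner after a washed, 2% BSA-blocked, double-stranded custom Agilent array had been incubated for 1 h at 25 °C with 200 nM protein and 50 µM zinc acetate. The protein was a Ni–NTA-purified transcription factor fused N-terminally to polyhistidine and DsRed, expressed in E. coli BL21-CodonPlus.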
Consider “ACATGGGAATTTTGGTGGGATGGGGATGGGGATGGGGAATCGGAGTCACCTAGTGCAG”, for which the binding signal is 34000 fluorescence intensity (a.u.).
For the sequence “ATGATTTTTGGGTCATTTGGTTTGTTTTTGACTTTTGCAACGGAGTCACCTAGTGCAG”, the binding signal was 12100 fluorescence intensity (a.u.).
Then “TTATAAACTTGGTCAAACTTAATAAAGTTTGACTAGAAAACGGAGTCACCTAGTGCAG”, with 8320 fluorescence intensity (a.u.); and “GTTTGATCCATTACAGCTCCACATATATTGTGAAATCATTCGGAGTCACCTAGTGCAG”, with 10500 fluorescence intensity (a.u.); and “AGGTGTGTATCGTACCGTGGCGGGCGCTTTCCTGGTGGGGCGGAGTCACCTAGTGCAG”, with 10200 fluorescence intensity (a.u.).
With “CTCTCCTCTCCTCGCTTCTTCGTCTCGCTTGCTCGCTCGCCGGAGTCACCTAGTGCAG” the figure was 8550 fluorescence intensity (a.u.); with “TTCTCTTGCTTCCTTTTTGGTCATTTGAGATAGCTTTATCCGGAGTCACCTAGTGCAG”, 10300 fluorescence intensity (a.u.); with “AGAATGTTATACGGCGCTCGATCTATTATTCCGCACTCTACGGAGTCACCTAGTGCAG”, 8130 fluorescence intensity (a.u.).
For “CACGCACCCTCTTTCCCGTGCTTCGTGTGCCCTTCGATCGCGGAGTCACCTAGTGCAG”, the binding signal was 9430 fluorescence intensity (a.u.).
As to “GTTGGGGTGGTTGGTTTGGGGATCCCCTGTTGTACCCTGCCGGAGTCACCTAGTGCAG”, the binding signal is 10700 fluorescence intensity (a.u.).
Turning to “TTTCTTCATTTCATGATTGTATATTCTGGTGTTTTTGTGGCGGAGTCACCTAGTGCAG”, the binding signal is 9250 fluorescence intensity (a.u.).
Then “TCACGGCTCATTTTTGAAATAAGTTTTTAGCACAGTTTATCGGAGTCACCTAGTGCAG”, with 8740 fluorescence intensity (a.u.).
Then “TCTCCTCCATCATCGCAGCCAACTCCAACATCCTGAGCTCCGGAGTCACCTAGTGCAG”, with 9510 fluorescence intensity (a.u.); and “GAAGGGTGGGAGGGGAAGGGGAGGACGAGCGGGCGGACGGCGGAGTCACCTAGTGCAG”, with 11500 fluorescence intensity (a.u.); and “TTTCACTTGCTTGTTTTTCATGTCCACACTTCCCAACTCACGGAGTCACCTAGTGCAG”, with 16600 fluorescence intensity (a.u.).
Then “TTGTTCTTCTTTTTTGGTCTGGTTTTTTTTGTGGTTTCTTCGGAGTCACCTAGTGCAG”, with 16700 fluorescence intensity (a.u.); and “AGAGACTGGTGATGGACTTTACTCTTTTCTTCTCCAACACCGGAGTCACCTAGTGCAG”, with 8330 fluorescence intensity (a.u.); and “TTCCTCCGTTTTCTCCGTTCGTCTTCCTCCGCTTCCGAAGCGGAGTCACCTAGTGCAG”, with 18000 fluorescence intensity (a.u.).
Turning to “TTTGGTTCACGCGGCGCGGGCGGGGAGTGGGAGGGGCATGCGGAGTCACCTAGTGCAG”, the binding signal was 24100 fluorescence intensity (a.u.).
Turning to “ACACTACCTTAAAGAAACATCAGTGACATCTCCATCACTCCGGAGTCACCTAGTGCAG”, the binding signal was 8750 fluorescence intensity (a.u.).
Take “CGGCGCGGCGGAAGGAGGAGGGGTGGTGGATTCGTAGGGGCGGAGTCACCTAGTGCAG”: the binding signal was 14600 fluorescence intensity (a.u.).
As for “GACGGTGGCCATTCTAATTCCTCTATTGCAGGGTCTAACTCGGAGTCACCTAGTGCAG”, the binding signal is 8310 fluorescence intensity (a.u.).
Then “CTGGCGAGCAGAGCAGGGGAGGGGAGGGGAGGGGATCCTGCGGAGTCACCTAGTGCAG”, with 15800 fluorescence intensity (a.u.).
Turning to “TTTTATTCAATATATGTATATAGGTATCTTTGGTTGTTTTCGGAGTCACCTAGTGCAG”, the binding signal was 8320 fluorescence intensity (a.u.).
As for “TGTATTTGACTGTTACTGCTTTTGGATTTTGTTTCATTTTCGGAGTCACCTAGTGCAG”, the binding signal was 17500 fluorescence intensity (a.u.).
On to “ATCATTTAATTCCTGCGTTTTTCCTGCGATTCAATCAAACCGGAGTCACCTAGTGCAG”, for which the binding signal was 11300 fluorescence intensity (a.u.).
Regarding “ATTCTCAAGTTTGAATTGGGTGTATTGGGTTGGGCTAAATCGGAGTCACCTAGTGCAG”, the binding signal is 16700 fluorescence intensity (a.u.).
With “CCAGTGGTGGAGTGGAGTGGTGGTGGGGAGACGTGAGGAGCGGAGTCACCTAGTGCAG”, the binding signal was 8630 fluorescence intensity (a.u.).
Regarding “TTTTTAATAGATAACGTCGTTGACTTTTTCTCACATGTTTCGGAGTCACCTAGTGCAG”, the binding signal is 25600 fluorescence intensity (a.u.).
Take “GTGTCTTGTACATGTCTTCGTTTCTTCCTTTCTCATTTCACGGAGTCACCTAGTGCAG”: the binding signal was 10900 fluorescence intensity (a.u.).
As for “GCCACAGCTCTTGATTTCTCGCTGGATCCTGGTTTTCACCCGGAGTCACCTAGTGCAG”, the binding signal was 8430 fluorescence intensity (a.u.).
With “GCCAAGGCCTTACTGCTGCTTCTGTTTCTTGCCACCAATGCGGAGTCACCTAGTGCAG” the figure was 9650 fluorescence intensity (a.u.).
For the sequence “GAGGTCTACTGTTATTGGGGATTCTTTTTGGGTGGGGTGGCGGAGTCACCTAGTGCAG”, the binding signal is 31300 fluorescence intensity (a.u.).
With “CCCGTGTCTTCCCAACCACGTTGACCACGACTTTTTCGTTCGGAGTCACCTAGTGCAG”, the binding signal was 9480 fluorescence intensity (a.u.).
“CTAGATTCGTTTTTTATGGGGTGGAGGGAGTACATGCCTTCGGAGTCACCTAGTGCAG”: the binding signal is 12800 fluorescence intensity (a.u.).
Consider “ATTGTTTGTCCCGTCCCTACATCACGCCAAAAGTCACAACCGGAGTCACCTAGTGCAG”, for which the binding signal is 11800 fluorescence intensity (a.u.).
In the case of “TGGTCTGGCAGTTTTTGAGACGGGGAGTTGACTCAGATATCGGAGTCACCTAGTGCAG”, the binding signal is 9260 fluorescence intensity (a.u.).
Take “TTTCTTGTTTTCTTCTCATTCTTCTTTTTTTTCTTTCTTCCGGAGTCACCTAGTGCAG”: the binding signal was 14700 fluorescence intensity (a.u.).
“TGGATGGTACTCCCTCCTCTAAATGTTTGACGCCGTTGACCGGAGTCACCTAGTGCAG”: the binding signal is 14400 fluorescence intensity (a.u.).
For the sequence “CTGTGTTTTCTATTTTTCTCTGTTTTACATCTATCTTCTTCGGAGTCACCTAGTGCAG”, the binding signal was 19100 fluorescence intensity (a.u.).
As to “TCTTCTTCTTGTTTCGGCTTCCGCCTCCGTCCCGCGCGCGCGGAGTCACCTAGTGCAG”, the binding signal is 13800 fluorescence intensity (a.u.).
Take “CCGTTGACATTTTATCTAACGTTTGACCATTCGTCTTATTCGGAGTCACCTAGTGCAG”: the binding signal was 15900 fluorescence intensity (a.u.).
As to “TTTGTTCTCTTTTATATGTAACACTTGCATATTTACCTTCCGGAGTCACCTAGTGCAG”, the binding signal was 8980 fluorescence intensity (a.u.).
With “TTTTTATATACCGGTAAATATCCGCTACCGTATTCGTTCCCGGAGTCACCTAGTGCAG”, the binding signal was 10200 fluorescence intensity (a.u.).
